Screening data deposited in PubChem by National Center for Advancing Translational Sciences (NCATS).
The list is not random: actives were taken first. Their share in the collection is about 12%.
Sm TGR block – blocks Schistosoma mansoni thioredoxin glutathione reductase. Q962Y6. purified TGR, DTNB reduction, TNB absorbance 405 nm. Potency, µM (titrated, usually from 114 µM), usual class: inhibitors. 360,000 tested, 3% active. AID 485364; further: nearly all actives have a fitted effect of over 60% in size
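First, TGR (20 nM dispensed) and NADPH were mixed with compound. Second, a 15 min room-temperature incubation followed. Third, further NADPH and then DTNB were added to start the reaction. Finally, TNB absorbance was monitored kinetically.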
SARS PLpro yeast – blocks SARS-CoV papain-like protease in a yeast assay | 330,000 tested, 0.19% active | Potency, µM (highest dose often 32.9 µM), actives largely listed as activators | S. cerevisiae expressing SARS-CoV PLpro, growth rescue; calls by dose curve; further: nearly all actives have a fitted effect of over 55% in size
Pf growth 96h – P. falciparum growth inhibition at 96 hours | Potency, µM (doses to about 28.7 µM), most hits filed as inhibitors | P. falciparum luciferase reporter growth, 96 h | AID 504834 | 320,000 tested, 6.9% active
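Infected RBCs, 2% Hct / 0.05% parasitemia final; luciferase-reporter P. falciparum; cpd 96 h, 37 C, 5% CO2; luciferase detection reagent; luminescence.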
AmpC no deterg – blocks E. coli AmpC beta-lactamase in detergent-free assay | P00811 | AmpC nitrocefin hydrolysis, absorbance 480 nm, 0.0001% Triton | Potency, µM (series often up to 57.1 µM), most hits filed as inhibitors | 330,000 tested, 0.52% active; further: nearly all actives have a fitted effect of over 20% in size
Target sequence (P00811 whole entry, looked up): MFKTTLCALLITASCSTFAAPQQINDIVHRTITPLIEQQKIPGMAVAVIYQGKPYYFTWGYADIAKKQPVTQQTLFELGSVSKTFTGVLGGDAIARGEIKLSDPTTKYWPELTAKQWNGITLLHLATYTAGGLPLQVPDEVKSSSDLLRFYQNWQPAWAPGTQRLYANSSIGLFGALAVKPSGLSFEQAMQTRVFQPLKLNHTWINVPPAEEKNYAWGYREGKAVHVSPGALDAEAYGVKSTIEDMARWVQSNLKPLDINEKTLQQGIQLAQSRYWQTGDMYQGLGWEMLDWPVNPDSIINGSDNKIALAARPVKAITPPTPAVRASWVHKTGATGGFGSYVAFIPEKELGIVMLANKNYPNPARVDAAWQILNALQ
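AmpC (5.3 nM in the dispensed reagent) in 20 mM phosphate pH 7.0 with 0.01% (detergent screen) or 0.0001% Triton X-100 was preincubated with compounds for 15 min at room temperature. Nitrocefin was then added from an 800 uM solution, and hydrolysis was followed at 480 nm.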
AmpC inh detg – blocks E. coli AmpC beta-lactamase in detergent assay; P00811; AmpC hydrolysis of nitrocefin, absorbance 480 nm, 0.01% Triton; Potency, µM (top dose mostly 114 µM), most hits filed as inhibitors; 370,000 tested, 0.041% active; further: nearly all actives have a fitted effect of over 25% in size
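AmpC (5.3 nM in the dispensed reagent) in 20 mM phosphate pH 7.0 with 0.01% (detergent screen) or 0.0001% Triton X-100 was preincubated with compounds for 15 min at room temperature. Nitrocefin was then added from an 800 uM solution, and hydrolysis was followed at 480 nm.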
Pf growth 48h – P. falciparum growth inhibition at 48 hours (one generation); P. falciparum luciferase growth in erythrocytes, 48 h; Potency, µM (doses to about 28.7 µM), actives largely listed as inhibitors; 310,000 tested, 5.9% active
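Compounds are pin-transferred into medium, infected erythrocytes (2% hematocrit, 0.1% parasitemia final) are added, and plates sit one parasite generation at 37 C in 5% CO2. Detection reagent is then added and luminescence measured.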
Hits are given with their value; [ ] = remark or other dose. Unless noted, the call rests on the fitted dose curve; in most records, active means well fitted curve in the direction sought with a large enough effect; inconclusive means small, poorly fitted or top-dose-only effect, or another doubt; inactive means no such curve, though single readings can be large; an effect the other way counts as inactive or inconclusive.

Results for Cc1ccc(C(=O)NCCSc2ccc(Cl)cc2)cc1[N+](=O)[O-] ?
Sm TGR block: inactive; SARS PLpro yeast: inactive; Pf growth 96h: 4.1µM; AmpC no deterg: inactive; AmpC inh detg: inactive; Pf growth 48h: 13µM

Results for CCN(CC)S(=O)(=O)c1ccc(Cl)nc1 ?
Sm TGR block: inactive; SARS PLpro yeast: inactive; Pf growth 96h: inactive; AmpC no deterg: inactive; AmpC inh detg: inactive; Pf growth 48h: inactive

How did COc1ccc([C@@H]2CC=C(C(=O)O)[C@H](c3ccc(Br)cc3)N2S(=O)(=O)c2ccc(C)cc2)cc1OC do in these assays?
SARS PLpro yeast: inactive; AmpC no deterg: inactive

Results for O=C(C1CCN(C2CC(=O)N(Cc3ccccc3)C2=O)CC1)N1CCCCCC1 (centres undefined) ?
Sm TGR block: 22.4µM; SARS PLpro yeast: inactive; Pf growth 96h: inactive; AmpC no deterg: inactive; AmpC inh detg: inactive; Pf growth 48h: inactive

How did O=C1C=C(c2ccccc2)CC(c2cccs2)C1n1cnc([N+](=O)[O-])c1 (centres undefined) do in these assays?
Sm TGR block: inactive; SARS PLpro yeast: inactive; Pf growth 96h: inconclusive; AmpC no deterg: inactive; AmpC inh detg: inactive; Pf growth 48h: inconclusive

What do the screens show for `Cc1ccc(N(CC(=O)N2CCN(c3ccc(Cl)cc3)CC2)S(=O)(=O)c2c(C)noc2C)cc1`?
Sm TGR block: inactive; AmpC inh detg: inactive

How did CCOC(=O)c1c(-c2ccc(C)cc2)csc1NC(=O)C1CCCO1 (centres undefined) do in these assays?
Sm TGR block: inactive; SARS PLpro yeast: inactive; Pf growth 96h: 9.3µM; AmpC no deterg: inactive; AmpC inh detg: inactive; Pf growth 48h: inconclusive

Results for Cc1cccc(C)c1NC(=O)c1ccc2nc(CCc3ccccc3)oc2c1 ?
Sm TGR block: inactive; AmpC inh detg: inactive

How did CCC1CCCCN1Cc1cn2c(-c3ccc(Br)cc3)nnc2s1 (centres undefined) do in these assays?
Sm TGR block: inactive; AmpC inh detg: inactive

Results for Cc1cc(C)c(CN2C(=O)c3ccccc3S(=O)(=O)c3ccc(C(=O)OCC4CCCO4)cc32)c(C)c1 (centres undefined) ?
Sm TGR block: inactive; AmpC inh detg: inactive

What do the screens show for `COc1cccc(NC(=O)c2cc3c(-c4ccc(Cl)cc4)nn(C)c3s2)c1`?
Sm TGR block: inactive; AmpC inh detg: inactive

How did O=C(CCc1nnc(C2(c3ccc(Cl)cc3)CCC2)o1)NC1CC1 do in these assays?
Sm TGR block: inactive; SARS PLpro yeast: inactive; Pf growth 96h: inactive; AmpC no deterg: inactive; AmpC inh detg: inactive; Pf growth 48h: 10µM

Results for Cc1cc(C)cc(-n2c(C)nc3cc(C(=O)NCc4ccccc4Cl)ccc32)c1 ?
Sm TGR block: inactive; AmpC inh detg: inactive

Results for CCCCOc1[nH]c2nc(-c3ccco3)n(Cc3ccco3)c(=N)c2c1C#N ?
Sm TGR block: inconclusive; SARS PLpro yeast: inactive; Pf growth 96h: inactive; AmpC no deterg: inactive; AmpC inh detg: inactive; Pf growth 48h: 5.86µM

How did CC(C)(C)OC(=O)CC[C@@H](C(=O)N1CCN(C(=O)OC(C)(C)C)CC1)n1cc(C(Cc2ccc(O)cc2)NC(=O)OC(C)(C)C)nn1 (some centres undefined) do in these assays?
Sm TGR block: inactive; SARS PLpro yeast: inactive; Pf growth 96h: 4.65µM; AmpC no deterg: inactive; AmpC inh detg: inactive; Pf growth 48h: inconclusive

How did CC(=O)N1c2ccc(S(=O)(=O)NCC3CCC(C(=O)Nc4cccc(C)n4)CC3)cc2CC1C (centres undefined) do in these assays?
Sm TGR block: inactive; SARS PLpro yeast: inactive; Pf growth 96h: inconclusive; AmpC no deterg: inactive; AmpC inh detg: inactive; Pf growth 48h: inconclusive

How did CCCc1cc(C(=O)OCC(=O)N(CCC)c2c(N)n(Cc3ccccc3)c(=O)[nH]c2=O)sc1C do in these assays?
Sm TGR block: inactive; SARS PLpro yeast: inactive; Pf growth 96h: inactive; AmpC no deterg: inactive; AmpC inh detg: inactive; Pf growth 48h: inconclusive

How did CN(C)C(=O)N1CCN(S(=O)(=O)c2ccc3ccccc3c2)CC1 do in these assays?
Sm TGR block: inactive; SARS PLpro yeast: inactive; Pf growth 96h: 10.4µM; AmpC no deterg: inactive; AmpC inh detg: inconclusive; Pf growth 48h: inactive

Results for Cc1ccc(OCCOC(=O)c2cc(S(=O)(=O)N3CCCCC3)ccc2N2CCOCC2)cc1 ?
Sm TGR block: inactive; SARS PLpro yeast: inactive; Pf growth 96h: 13µM; AmpC no deterg: inactive; AmpC inh detg: inconclusive; Pf growth 48h: inconclusive

Results for COc1ccc(C(=O)NNC(=S)NC(=O)c2ccco2)cc1 ?
Sm TGR block: inactive; SARS PLpro yeast: inactive; Pf growth 96h: inconclusive; AmpC no deterg: inactive; AmpC inh detg: inconclusive; Pf growth 48h: inconclusive

How did CCCCN(C)S(=O)(=O)c1ccc(NC2=NS(=O)(=O)c3ccccc32)cc1 do in these assays?
Sm TGR block: inactive; AmpC inh detg: inactive

What do the screens show for `COc1ccc(N2C(=O)NC(=O)/C(=C/c3ccc(N4CCOCC4)cc3)C2=O)cc1`?
Sm TGR block: inactive; SARS PLpro yeast: inactive; Pf growth 96h: inactive; AmpC no deterg: inactive; AmpC inh detg: inactive; Pf growth 48h: inactive

What do the screens show for `COc1ccc(N(CC(=O)NCc2ccco2)C(=O)CCC(=O)Nc2nccs2)cc1`?
Sm TGR block: inactive; SARS PLpro yeast: inactive; Pf growth 96h: inactive; AmpC no deterg: inactive; AmpC inh detg: inactive; Pf growth 48h: inactive

Results for CCc1ccc(C(CNC(=O)c2ccc3c(=O)n(-c4ccccc4F)c(=S)[nH]c3c2)N(C)C)cc1 (centres undefined) ?
Sm TGR block: inactive; SARS PLpro yeast: inactive; Pf growth 96h: inconclusive; AmpC no deterg: inactive[11.4 µM]; AmpC inh detg: inconclusive; Pf growth 48h: 13µM

Results for CCOC(=O)c1[nH]c(C)c(CCC(=O)NCc2ccc(N(C)C)cc2)c1C ?
Sm TGR block: inactive; AmpC inh detg: inactive

What do the screens show for `O=C(Nc1ccccc1)c1cc2ccccc2c(=O)s1`?
Sm TGR block: inactive; SARS PLpro yeast: inactive; Pf growth 96h: inactive; AmpC no deterg: inactive; AmpC inh detg: 89µM; Pf growth 48h: inactive

Results for CS(=O)(=O)N(CC(=O)NCc1ccco1)c1ccc(OCc2ccccc2)cc1 ?
SARS PLpro yeast: inactive; Pf growth 96h: inactive; AmpC no deterg: inactive; AmpC inh detg: inactive; Pf growth 48h: inactive

What do the screens show for `CC(C)CNC(=S)N1CCC(Cc2ccccc2)CC1`?
Sm TGR block: inactive; SARS PLpro yeast: inactive; Pf growth 96h: 14.7µM; AmpC no deterg: inactive; AmpC inh detg: inactive; Pf growth 48h: inconclusive

How did COc1ccc(-c2nc3ccccc3o2)cc1NC(=O)c1ccc(-c2cccc(Cl)c2C)o1 do in these assays?
Sm TGR block: inactive; AmpC inh detg: inactive

Results for CCCCNc1c(C(=O)OCC)c(C)nc2c1cnn2CC ?
Pf growth 96h: 15.1µM; Pf growth 48h: inconclusive

Results for O=C(NCCN1CCN(C(=O)Nc2ccccc2)CC1)Nc1ccccc1 ?
Sm TGR block: inactive; SARS PLpro yeast: inactive; Pf growth 96h: 5.2µM; AmpC no deterg: inactive; AmpC inh detg: inactive
